Laboratory results as given in PubChem BioAssay (NCI).
Compounds without any hit were thinned out: in the full panel of roughly 83,000, 20% have a hit.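 Negative percent growth values reflect cell death: -40 means 40% of the cells present at the start died, and -100 means all died.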 Values without a mark were called inactive. Active and inactive are the calls of the source.

What follows are compounds tested on MOLT-4 leukemia (assay: NCI-60 one-dose screen, 48 h (100 = growth as untreated, 0 = no growth, -100 = all killed)). Conditions: 10 µM unless noted.
Experimental: Growth inhibition of the MOLT-4 human tumor cell line is measured as a screen for anti-cancer activity. Cells are grown in 96 well plates and exposed to the test compound for 48 hours. Compounds are tested at a single concentration, which is 10^-5 M for most compounds. The reported endpoint is percent growth (GI% or GIPRCNT), where numbers from 0 - 100% represent growth inhibition, and numbers from -100% - 0 represent cell death. For example, a value of 40 represents 60% growth inhibition. A value of 0 means no net growth occurred over the course of the experiment. A value of -40 indicates 40% of cells at the beginning of the experiment died by the end of the experiment. A value of -100 means all cells are dead at the end of the experiment.
NCI-60 Human Tumor Cell Lines Screen was performed using the standard one-dose NCI protocol, which is described in more detail at https://dtp.cancer.gov/discovery_development/nci-60/default.htm.
Compounds with GIPRCNT values below 10 were considered active. Activity score was based on GIPRCNT using the following formula: […]
Score is 0 for GIPRCNT values of 100 or above, 50 for GIPRCNT values of 0, and 100 for GIPRCNT values of -100.

Q: COc1cccc(-c2nc(-c3ccc(NC(=O)c4ccccc4)cc3)[nH]c2-c2ccnc(Br)c2)c1 was tested. Which growth did it give?
A: The growth was 15.1%.

Q: Which growth does the source give for COc1ccc(OC)c(/C=C/c2nnc(Nc3ccccc3)o2)c1 here?
A: Its growth is 68.3%.

Q: How did the growth turn out when Cc1cc(-c2cc(C)c(N)cc2C)c(C)cc1N was run?
A: The growth was 100%.

Q: CCOC(=O)c1cn2ncnc(Oc3ccc(NC(=O)NCCN4CCOCC4)c(Cl)c3)c2c1C was tested. Which growth did it give?
A: Its growth is 106%.

Q: For COc1cc2cc(Oc3ccc(NC(=O)Nc4cc(C(F)(F)F)cc(C(F)(F)F)c4)cc3)c(C)nc2cc1OCCN1CCOCC1, which growth is on record?
A: The growth was 8.21% (active).

Q: With COc1ccc2c(c1)c(-c1ccc(-c3cn(C)c4ccc(OC)cc34)o1)cn2C as the compound, how does the growth read?
A: Its growth is 63.5%.

Q: How did the growth turn out when COc1cc(/C=C/c2c(C(C)=O)c(C)nc3ccccc23)cc(OC)c1OC was run?
A: The growth was 33.6%.

Q: COc1ccccc1/C=C1\Oc2cc(OCCN3CCC(Cc4ccccc4)CC3)ccc2C1=O was tested. Which growth did it give?
A: The growth was 72.2%.

Q: How did the growth turn out when Cc1nn(-c2ccccc2)c(-n2ccnc2)c1/C=N/Nc1nc(-c2ccc(F)cc2)cs1 was run?
A: The growth was 48.3%.

Q: Which growth does the source give for Cc1cc(=O)oc2cc(OC(=O)N3CCN(C)CC3)ccc12 here?
A: Its growth is 97.7%.

Q: Which growth does the source give for COc1ccc(C(=O)N=Nc2c(O)n(C)c3ccccc23)cc1 here?
A: Its growth is 99.9%.

Q: O=C(O)c1cn(C2CC2)c2cc(N3CCN(C(=O)Nc4nc(-c5ccc(Cl)cc5)cs4)CC3)c(F)cc2c1=O was tested. Which growth did it give?
A: The growth was 2.05% (active).

Q: For Fc1cc(-c2nnc3n2NC(=Nc2ccc(Cl)cc2)CS3)c(Cl)cc1Cl, which growth is on record?
A: Its growth is 87%.

Q: Which growth does the source give for Cc1ccc2sc3c(NCCCN)nc4ccccc4c3c(=O)c2c1 here?
A: The growth was -30.6% (active).

Q: With CCOC(=O)c1cn2ncnc(Oc3ccc(NC(=O)NCCN4CCN(C)CC4)c(Cl)c3)c2c1C as the compound, how does the growth read?
A: The growth was 57.2%.

Q: For CCCCCCn1c(-c2ccc(C(=O)O/N=C(\N)c3ccc4c(c3)OCO4)cc2)nc(-c2ccccc2)c1-c1ccccc1, which growth is on record?
A: Its growth is 0.83% (active).

Q: For C#C[C@]1(O)CC[C@H]2[C@@H]3CC=C4c5sc(Nc6ccccc6)nc5CC[C@]4(C)[C@H]3CC[C@@]21C, which growth is on record?
A: The growth was 7.73% (active).

Q: Which growth does the source give for CCOC(=O)Nc1ccc(-c2nc(-c3cccc(OCCN4CCOCC4)c3)c(-c3ccnc(Br)c3)[nH]2)cc1 here?
A: The growth was 7.57% (active).

Q: How did the growth turn out when O=C(Cc1ccc(F)c(Cl)c1)Nc1cc(C2(C(F)(F)F)CC2)nn1CC1CCCCC1 was run?
A: Its growth is 11.7%.

Q: With COc1cc(C2CC(c3ccc(SC)cc3)=NN2C(C)=O)cc(OC)c1OC (stereo not given) as the compound, how does the growth read?
A: The growth was 43.2%.

Q: Which growth does the source give for COc1cccc2c(=O)c3c(sc12)c(N1CCNCC1)nc1ccccc13 here?
A: Its growth is -13.3% (active).

Q: How did the growth turn out when Cc1ccc(-c2nc(N3CCN(C(=O)Nc4ccc(Cl)c(C(F)(F)F)c4)CC3)c3ccccc3n2)cc1 was run?
A: Its growth is 49.2%.

Q: For COc1cc(C(=O)N2N=C(c3ccc(S(C)(=O)=O)cc3)CC2c2ccco2)cc(OC)c1OC (stereo not given), which growth is on record?
A: Its growth is 41.5%.

Q: COc1ccc2c(c1OC)C(=O)O[C@H]2[C@H]1c2c(cc3c(c2OC)OCO3)CCN1C was tested. Which growth did it give?
A: The growth was 116%.

Q: Which growth does the source give for N#C/C(=C\c1ccc(F)cc1)n1nc2cccc(F)c2n1 here?
A: Its growth is 52.3%.

Q: For c1cc(NCCc2ccncc2)nc(-n2cnc3ccccc32)c1, which growth is on record?
A: Its growth is 86.4%.

Q: With CCN(CC)c1ccc(C2=NN(C(C)=O)C(c3cc(OC)c(OC)c(OC)c3)C2)cc1 (stereo not given) as the compound, how does the growth read?
A: Its growth is 5.57% (active).

Q: CCCCOc1nc2ccc(OC)cc2cc1-c1cc(-c2ccc(Cl)cc2)nc(-c2ccc(Cl)cc2)c1 was tested. Which growth did it give?
A: The growth was 113%.

Q: For OC(c1ccccc1)C(NC(Cc1ccccc1)c1ccccc1)c1ccccc1 (stereo not given), which growth is on record?
A: Its growth is 71.2%.

Q: For COc1cccc2nc3n(c12)C(c1c(F)cccc1F)SC3 (stereo not given), which growth is on record?
A: The growth was 87%.

Q: CCOC(=O)c1nc(Nc2ccc(C(C)=O)cc2)sc1C was tested. Which growth did it give?
A: Its growth is 97.8%.

Q: CCOC(=O)C1=C(N)Oc2c(sc3c(CC)cccc23)C1c1ccc(F)cc1 (stereo not given) was tested. Which growth did it give?
A: The growth was 64.2%.

Q: With COc1ccc(CNC(=O)[C@H](O)[C@@H](N)Cc2ccccc2)cc1 as the compound, how does the growth read?
A: Its growth is 107%.

Q: COc1ccc(/C=C(/C#N)n2nnc3cccc(F)c32)cc1 was tested. Which growth did it give?
A: The growth was 13.8%.

Q: For Cc1ccc2sc3c(NCCN)nc4ccccc4c3c(=O)c2c1, which growth is on record?
A: The growth was 49%.

Q: Which growth does the source give for c1cc2nc(-c3cn[nH]c3)c3c(c2cc1-c1cn[nH]c1)C1CCC3C1 (stereo not given) here?
A: The growth was 63%.

Q: Which growth does the source give for Oc1ccc(-c2nc3ccc4[nH]ncc4c3c3c2CCCC3)c2cccnc12 here?
A: The growth was 5.17% (active).

Q: For CC/C=C\C[C@@H](O)C/C=C1/C(=O)C=C[C@H]1C/C=C\CCCC(=O)OC, which growth is on record?
A: Its growth is -4.62% (active).

Q: With CC(C)n1cnc2c(Nc3cccc(Cl)c3)nc(N[C@H]3CCCC[C@@H]3N)nc21 as the compound, how does the growth read?
A: The growth was 7.51% (active).

Q: Which growth does the source give for COc1ccc(/C=C/c2c(C(=O)/C=C/c3ccc(Cl)cc3)c(C)nc3ccccc23)cc1 here?
A: Its growth is 4.01% (active).
